Test results published in PubChem BioAssay (NCI).
This is part of a sample that, as a whole, favours compounds with a hit. Of some 83,000 tested, about 20% had one in any assay.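 Treatment: one concentration, 48 hours, 96-well format. Scoring: percent growth, with anything below 10 considered active.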 Active and inactive are the calls of the source.

system: T-47D breast; assay: NCI-60 one-dose screen, 48 h (100 = growth as untreated, 0 = no growth, -100 = all killed); conditions: 10 µM unless noted

Structure (SMILES) | growth
COc1ccc(C(=O)/C(=N/Nc2ccccc2)c2ccc(OC)cc2)cc1 | 87% (inactive)
Cn1c(=O)c2[nH]c(CC(=O)O)nc2n(C)c1=O | 102% (inactive)
C=CC1=NC(C)(C)CC(C)O1 (stereo unspecified) | 92.2% (inactive)
O=C(Nc1ccccc1)c1ccco1 | 103% (inactive)
CCOC(=O)CNC | 97.2% (inactive)
Cc1cc(Cl)cc(Cc2cc(Cl)cc(C)c2O)c1O | 14% (inactive)
CC12CCC3c4ccc(O)cc4CCC3C1CCC2=O (stereo unspecified) | 103% (inactive)
Cc1onc(-c2ccccc2Cl)c1C(=O)Cl | 99.5% (inactive)
Nc1cc(N)ncn1 | 112% (inactive)
ClCC(Cl)C1CCC(Cl)C(Cl)C1 (stereo unspecified) | 100% (inactive)
O=[N+]([O-])c1ccc(-c2nc(N(CCO)CCO)c3ccccc3n2)o1 | 8.21% (active)
C=CCC(OC(C)=O)c1ccc(OC)c(OC)c1 (stereo unspecified) | 112% (inactive)
C/C(Cc1ccccc1)=N\O | 117% (inactive)
OCc1cccnc1 | 106% (inactive)
Cc1onc(-c2c(F)cccc2Cl)c1-c1ncc(-c2ccc(Br)cc2)o1 | 29.6% (inactive)
CC(C)c1ncc([N+](=O)[O-])n1C | 101% (inactive)
Oc1ccc(CCC2CCNc3ccccc32)cc1 (stereo unspecified) | 63.9% (inactive)
c1ccc2[nH]c(Cc3nc4ccccc4[nH]3)nc2c1 | 89.3% (inactive)

Structure (SMILES) | growth
CCOC(=O)C(CCC#N)(CCC#N)C(=O)OCC | 112% (inactive)
CCOC(=O)C(COS(C)(=O)=O)(COS(C)(=O)=O)C(=O)OCC | 103% (inactive)
CC(=O)O[C@H]1CC[C@]2(C)C3=C(C(=O)C[C@H]2C1(C)C)[C@]1(C)CC[C@H]([C@H](C)CCC(=O)O)[C@@]1(C)CC3=O | 91.5% (inactive)
CC(=O)OCC1CCC(COC(C)=O)CC1 (stereo unspecified) | 93% (inactive)
CC(=O)NNC(=S)N/C=C/c1c(C)ccc([N+](=O)[O-])c1[N+](=O)[O-] | 110% (inactive)
CCOC(=O)c1c[nH][nH]c1=O | 103% (inactive)
O=S(Cc1ccccc1)/C(=C/NC(=S)Nc1ccccc1)c1ccccc1 (stereo unspecified) | 90.2% (inactive)
CCOc1ccc(NC(=S)N2CCC(CCCC3CCN(C(=S)Nc4ccc(OCC)cc4)CC3)CC2)cc1 | 67.8% (inactive)
COc1ccc(C)cc1NC(=O)SC(C)C | 89.7% [100 µM] (inactive)
Nc1ncnc(Nc2ccc(C(F)(F)F)cc2)n1 | 96.8% (inactive)
Cc1c(Cl)cccc1N=C=S | 107% (inactive)
O=C(OC1CCCC1)c1ccccc1Cl | 96% (inactive)
BrCc1cccc(C[P+](c2ccccc2)(c2ccccc2)c2ccccc2)c1 | 28.2% (inactive)
Cc1c(-c2ccc(C3CCCCC3)cc2)nc2ccc(F)cc2c1C(=O)O | 66.1% (inactive)
CC(=O)NC(CCc1ccc(Cl)c(Cl)c1)c1cccc(O)c(=O)c1 (stereo unspecified) | 17.7% (inactive)
COc1cccc(C(=O)NNC(=O)c2cccc3ccccc23)c1 | 95.4% (inactive)
O=C(CCl)Nc1ccccc1SCc1cc(Cl)cc2c1OCOC2 | 55.9% (inactive)
CCN(CC)c1ccc2nc3ccc(N=Nc4ccc(N(C)C)cc4)cc3[n+](-c3ccccc3)c2c1 | 0.779% (active)
